15 compounds from PubChem BioAssay (NCI) can be followed below.

About 83,000 compounds went through this panel and 20% of them were active in at least one assay; those are over-represented in the sample as a whole.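 Compound tested at a single concentration for 48 hours in 96-well plates; a percent growth value below 10 was scored as active.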 Activity calls are given as the source filed them.

This assay relates to RXF 393 renal. In words: NCI-60 one-dose screen, 48 h (100 = growth as untreated, 0 = no growth, -100 = all killed). Particulars: 10 µM unless noted.
Turning to `Cc1ccc(C(=O)NCCCNc2nccc(-n3ccc4cccnc43)n2)cc1`, the growth is 102% (inactive).

As for `N/C(=N\C(N)=N\c1nc2ccccc2s1)c1ccncc1`, the growth is 65.7% (inactive).

On to `COC(=O)c1nc(-c2ccccc2)oc1S(=O)(=O)N1CCN(c2cccc(Cl)c2)CC1`, for which the growth is 84% (inactive).

Take `CCCCCCCCC(C)OC(=O)c1nn(C(C)=O)c2ccccc12` (stereo not given): the growth was 105% (inactive).

As to `Cc1ccc(N2CCN(C(C)C(N)=O)CC2)cc1` (stereo not given), the growth was 111% (inactive).

For the compound `COc1ccc(S(=O)(=O)NCCCNc2nccc(-c3c(-c4cccc([N+](=O)[O-])c4)nc4sccn34)n2)cc1`, the growth is 67.1% (inactive).

As to `COc1ccc(-n2c(=S)sc3c(Cl)nc(C)nc32)c(OC)c1`, the growth is 42.6% (inactive).

`N[C@@H]1CCN(C(=O)c2cc3cc(Cl)c(F)c(F)c3[nH]2)C1`: the growth was 87.1% (inactive).

Consider `C=C[C@@H]1C[C@@H]2Cc3cc(F)ccc3N1O2`, for which the growth was 115% (inactive).

For the compound `CCCCN(CCCC)C(=O)CC`, the growth is 128% (inactive).

Regarding `CC12CCC3C4(C)COC(c5ccco5)OC4CCC3(C)C1CC(C1=CCOC1=O)O2` (stereo not given), the growth was 99.3% (inactive).

`CCCCN(CCCC)C(=N)c1ccnc2ccccc12`: the growth was 127% (inactive).

With `C=C1C(=O)O[C@H]2[C@H]1CC/C(Cn1cc(CNC(=O)c3cc4ccccc4[nH]3)nn1)=C\CC[C@@]1(C)O[C@@H]21`, the growth was 24.5% (inactive).

Turning to `NC(=O)CCCN1C/C(=C\c2ccccc2)C(=O)c2ccccc21`, the growth is 81.9% (inactive).

In the case of `COc1cc(/C=C/C(=O)N2CCN(C(=O)/C=C/c3cc(OC)c(OC)c(OC)c3)CC2)cc(OC)c1OC`, the growth is 121% (inactive).
